Bioassay records (PubChem)
PfHsp90 set2: growth inhibition of PfHsp90-expressing yeast, primary screen, antimalarial PfHsp90 inhibitor project, S. cerevisiae, BacTiter-Glo luminescence, single point, set 2; BacTiter-Glo ATP, 48 h; yeast lacking PDR1 and PDR3 efflux regulators; 310,000 tested, 0.32% active; inhibition, % at 9.4 µM;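 active = every replicate shows inhibition above about 80%, whatever the replicate mean, limit read from the data; inconclusive = mean inhibition reaches the set limit but some replicate falls short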
tim10-1 inh: growth inhibitors of tim10-1 mutant yeast, primary screen, luminescence, uHTS | S. cerevisiae tim10-1 ts strain growth, BacTiter-Glo, 24 h | inhibition, % at 20 µM | 330,000 tested, 2.2% active | AID 463190, 2010;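 active = inhibition of at least 40%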;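 note: mutant grown at 25 °C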
TIM10 inh: growth inhibitors of isogenic TIM10 control yeast, primary screen, counter-screen for tim10-1 yeast inhibitor project, luminescence, uHTS; 330,000 tested, 1.4% active; inhibition, % at 10 µM; S. cerevisiae TIM10 strain growth, BacTiter-Glo luminescence, 24 h;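 active = inhibition of 40% or more at the single tested concentration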;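 note: wild-type TIM10 isogenic control strain grown at permissive 25 °C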
V-ATPase pHluor: regulators of yeast V-ATPase proton pumping, primary screen, pHLuorin cytosolic pH fluorescence. S. cerevisiae. response, % at 10 µM. 350,000 tested, 0.37% active. AID 504577, 2011; in the data active = response mostly above about 7.3%, no sharp cut-off; inactive = mostly below about 5.4%; note: actives read high
tim23-1 inh: growth inhibitors of tim23-1 mutant yeast, primary screen, luminescence, uHTS. S. cerevisiae tim23-1 growth, BacTiter-Glo luminescence, 24 h. inhibition, % at 20 µM. 330,000 tested, 1.3% active. AID 463212, 2010;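 active = growth inhibition of the mutant yeast at or above 50%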;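 note: temperature-sensitive mutant grown at 25 °C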
SKKanGAS inh: S. pyogenes SKKanGAS growth inhibitors in kanamycin, primary screen, streptokinase expression inhibitor project, SKKanGAS strain, BacTiter-Glo luminescence; 6 h; inhibition, % at 7.5 µM; 300,000 tested, 1.3% active;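 active = mean replicate score, as percent of positive control median, at least 50; inconclusive = mean below 50 but one replicate at or above 50; inactive = mean and every replicate below 50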;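 note: strain carries kanamycin resistance gene driven by streptokinase promoter and grows in 40 µg/ml kanamycin; loss of luminescence reflects streptokinase promoter inhibition or plain growth inhibition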
tim10-1 confirm: growth inhibitors of tim10-1 mutant yeast, confirmation, single concentration, luminescence, S. cerevisiae; shares compounds with tim10-1 inh; AID 463213, 2010; S. cerevisiae tim10-1 ts strain growth, BacTiter-Glo, 24 h; inhibition, % at 20 µM; 7,400 tested, 56% active;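 active = inhibition of yeast growth at or above a set limit in either of two repeat tests at 20 µM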;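 note: tim10-1 mutant grown at permissive 25 °C to find synthetic lethal compounds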
Numbers stand for hits; 0 = inactive; ? = inconclusive; - = not tested or not shown. Shown are actives, neighbours in structure and some others; about 4.6% of the full set was active somewhere.

SMILES	PfHsp90 set2	tim10-1 inh	TIM10 inh	V-ATPase pHluor	tim23-1 inh	SKKanGAS inh	tim10-1 confirm
COc1ccc(NC(=O)c2cn(CCC#N)nc2-c2cccs2)cc1	0	41	0	0	0	0	0
CCOc1cc(/C=C2\C(=O)N(Cc3ccc(C)cc3)C(C)=C2C(=O)OC)ccc1O	0	44	0	0	0	0	0
Cc1cccc(N2CCN(C(=O)c3ccc4nc[nH]c4c3)CC2)c1C	0	0	0	0	0	0	-
COc1cccc(NCc2ccc([N+](=O)[O-])s2)c1	0	41	0	0	0	0	0
C[C@H](NC(=O)c1[nH]cnc1C(=O)Nc1ccc(Cl)cc1)c1ccccc1	-	0	0	0	0	-	-
O=C(C1CCN(S(=O)(=O)c2cccc3nsnc23)CC1)N1CC=C(c2ccccc2)CC1	0	43	0	0	0	0	0
COc1ccc(/C(N)=N/OC(=O)CCCc2ccccc2)cc1OC	0	0	0	0	0	0	-
CCc1nnc(NC(=O)CSc2nc3ccc(OC)cc3[nH]2)s1	0	0	0	0	0	0	-
CCOC(=O)C1=CN(Cc2ccco2)S(=O)(=O)N(C)C1c1ccc2ccccc2c1 (stereo not drawn)	0	0	0	0	0	-	-
O=S(=O)(Nc1ccc(-n2cccc2)cc1)c1ccc(Cl)cc1Cl	0	47.6	0	0	0	0	0
Cc1ccc2nc(-c3cccc(NC(=O)c4ccco4)c3)[nH]c2c1	0	0	0	0	0	0	-
CC(=O)c1ccc(Sc2nnnn2-c2ccccc2)c([N+](=O)[O-])c1	0	46	0	0	0	0	0
CC(CC(=O)Nc1ncc([N+](=O)[O-])s1)c1ccccc1 (stereo not drawn)	-	43	0	0	0	-	52
O=S(=O)(Nc1ccc(-n2cccc2)cc1)c1ccc(F)cc1	0	0	0	0	0	0	-
O=C(c1ccc(Cl)cc1)N1CCN(S(=O)(=O)/C=C/c2ccccc2)CC1	0	46	0	0	0	-	0
Cc1ccc(SCCNC(=S)Nc2cc(C)ccc2C)cc1	0	43.1	0	0	0	0	0
CN(c1ccccc1)C1CCCCC1NS(=O)(=O)c1ccc(Cl)cc1 (stereo not drawn)	0	50.5	0	0	0	0	36.0
Cc1ccc(OCc2cc(C(=O)N3CCC(Oc4cccnc4)CC3)no2)cc1C	0	0	0	0	0	0	-
O=C(Nc1cc(C(F)(F)F)ccc1-n1cncn1)c1ccc(Br)cc1	0	0	0	0	0	0	-
Cc1ccc(N2C(=O)[C@@H]3C(c4cccnc4)=NO[C@@H]3C2=O)c(C)c1	0	0	0	0	0	0	-
Cc1ccc(-n2nc(C)c3c2C(Br)C(C)(C)CC3=O)nc1 (stereo not drawn)	0	-	-	0	-	-	-
N#CCC(=O)N/N=C/c1cc(-c2ccccc2)n(-c2ccc(Cl)cc2)c1-c1ccccc1	-	0	0	-	0	0	-
O=C(NCCCc1ccccc1)c1cc([N+](=O)[O-])ccc1Cl	0	41	0	0	0	0	0
COc1cc(C(=O)O[C@H]2C/C(C)=C/CC[C@]3(C)O[C@@H]3C(O)C2C(C)C)cc(OC)c1OC (stereo partly drawn)	0	0	0	0	0	0	-
OC1CCN(c2c3c(nc4cc(-c5ccc(F)cc5)nn24)CCC3)CC1	0	45	0	0	0	0	0
SMILES	PfHsp90 set2	tim10-1 inh	TIM10 inh	V-ATPase pHluor	tim23-1 inh	SKKanGAS inh	tim10-1 confirm
Cc1ccc(N2C(=O)CC(Sc3cccs3)C2=O)cc1 (stereo not drawn)	0	45	0	0	0	0	49
O=c1c2ccccc2nc(SCc2cn3ccsc3n2)n1-c1ccc(F)cc1	0	43	0	0	0	0	0
COc1cccc(C(=O)/C=C/c2ccc(OCC#N)c(OC)c2)c1	0	42.6	0	0	0	0	0
c1ccc2c(c1)ccc1nnc(SCc3ccc4c(c3)OCCO4)n12	0	45	0	0	0	0	29
CCOc1cc(/C=C2\C(=O)ON=C2c2ccccc2)cc(Br)c1O	0	45	0	0	0	0	30
Cc1onc(-c2ccccc2Cl)c1C(=O)N1CCN(c2nc3ccccc3s2)CC1	0	49.1	0	0	0	0	0
N#Cc1c2n(c(=O)[nH]c1=O)CCCCC2	0	0	0	0	0	0	-
Cc1ccc(S(=O)(=O)N(Cc2ccccc2)c2ccccc2C(=O)NCc2cccnc2)cc1	0	41	0	0	0	0	0
CC(Cc1cccs1)NC(=O)Nc1ccc(Cl)cc1 (stereo not drawn)	0	0	0	0	0	0	-
c1ccc(-c2nc3nc4ccccc4nc3n2Cc2ccco2)cc1	0	41	0	0	0	0	0
O=[N+]([O-])c1ccc(NCCCNS(=O)(=O)c2ccccc2)c(Cl)c1	0	0	0	0	0	0	-
COC(=O)c1ccc(/C=C/C(=O)c2cccc(OC)c2)cc1	0	42.1	0	0	0	0	34.4
COCC(=O)Oc1cc(-c2ccc(C)cc2C)c(OC(=O)COC)c(-c2ccc(C)cc2C)c1	-	-	-	0	-	-	-
COc1cccc(CNC(=O)[C@@H](C)N2C(=O)N3CCc4c([nH]c5ccc(OC)cc45)C3(C)C2=O)c1 (stereo partly drawn)	0	0	0	0	0	0	-
COc1ccccc1-c1nn2c(C(F)(F)F)nnc2s1	-	45	0	0	0	0	34
Cc1ccc(-n2nnnc2CNC(=O)c2ccc([N+](=O)[O-])o2)cc1C	0	43	0	0	0	0	31
c1ccc(-n2nnnc2SCc2cccc3nsnc23)cc1	0	40	0	0	0	0	33
Cc1cc2nnc(SCc3ccc4c(c3)OCO4)n2c2ccccc12	0	-	-	0	-	-	-
COc1cc(NCCC(=O)c2cccs2)c(OC)cc1Cl	0	0	0	0	0	0	-
C[C@H](O)[C@@H]1C(=O)N2CCc3c([nH]c4ccccc34)[C@@H]2C[C@@H]1N(C)S(=O)(=O)c1ccccc1	-	-	-	0	-	-	-
COc1ccc2oc(C(=O)OCC(=O)N3CCC(C)CC3)c(C)c2c1	0	0	0	0	0	0	-
COc1ccc(CNC(=S)Nc2ccc(OC)cc2)cc1	0	0	0	0	0	0	-
O=C(NCc1ccccc1C(F)(F)F)c1cccc2c1C(=O)c1ccc(N3CCCCC3)cc1S2(=O)=O	0	0	0	0	0	-	-
CCOc1ccc2nc(NC(=S)NCc3ccccc3)sc2c1	-	0	0	0	0	0	-
